HTT cytoprotect: Huntington cell model cytoprotection by ATP luminescence; Potency, µM (top dose mostly 56.4 µM), actives largely listed as activators; PC12 HTT-Q103 induced, cytoprotection, ATP luminescence, 40 h; 230,000 compounds, 0.14% hits; also: nearly all actives have a fitted effect of over 45% in size
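Quantitative HTS on tebufenozide-induced (100 nM) PC12 cells expressing HTTQ103 exon 1–GFP; compounds tested as a concentration series; survival measured via cellular ATP.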
LMNA splice mod: changes lamin A minigene splicing in HeLa cells | Potency, µM (top dose mostly 46.1 µM), usual class: inhibitors | AID 1487 | HeLa LMNA splicing GFP/RFP minigene ratio, 48 h | 200,000 compounds, 0.01% hits; active = well fitted inhibition curve with a large enough effect in the signal ratio, with a control signal flat, not every such curve was filed as active; inconclusive = small, poorly fitted or top-dose-only effect, or effect the other way, or a change in a side signal; the % refers to the signal ratio
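S3 HeLa cells stably expressing lamin A-EGFP splicing minigene plus DsRed2, 600 cells/well, 48 h compound exposure at 37C. Laser-scanning cytometry; analysed as GFP (500-530 nm)/RFP (575-640 nm) total intensity ratio; 0.5% DMSO vehicle.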
HttQ103 aggreg: inhibitors of mutant huntingtin aggregate formation in PC12 cells; PC12 HttQ103-GFP aggregates, Acumen cytometry, 40 h; Potency, µM (top dose mostly 46.1 µM), actives largely listed as inhibitors; 220,000 compounds, 1.1% hits; AID 1688; also: nearly all actives have a fitted effect of over 60% in size
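Quantitative HTS on tebufenozide-induced (100 nM) PC12 cells stably expressing polyQ103 Huntingtin exon 1–GFP. Reduction of bright GFP aggregates, detected by laser scanning cytometry after lysis, identified actives across the titration.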
NPSR antag: antagonists of human neuropeptide S receptor cAMP signaling; 220,000 compounds, 1% hits; Q6W5P4; CHO-NPSR cells, cAMP TR-FRET, antagonist mode; AID 1461; Potency, µM (series often up to 38.3 µM), hits mostly inhibitors; also: nearly all actives have a fitted effect of over 50% in size
Target sequence (Q6W5P4 whole entry, looked up): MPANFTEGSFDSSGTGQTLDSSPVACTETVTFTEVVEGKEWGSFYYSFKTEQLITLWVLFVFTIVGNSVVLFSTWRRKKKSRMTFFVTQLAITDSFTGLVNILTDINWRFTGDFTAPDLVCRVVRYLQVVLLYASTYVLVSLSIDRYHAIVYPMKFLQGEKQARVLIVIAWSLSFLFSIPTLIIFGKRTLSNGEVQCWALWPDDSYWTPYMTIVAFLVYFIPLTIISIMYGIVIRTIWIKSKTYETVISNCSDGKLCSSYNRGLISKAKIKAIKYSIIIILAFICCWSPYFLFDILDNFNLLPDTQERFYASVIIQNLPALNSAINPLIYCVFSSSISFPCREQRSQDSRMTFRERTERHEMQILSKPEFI
IMPase cell inh: IMPase inhibition in cells | CHO-M1 cells, IP1 accumulation, HTRF TR-FRET ratio | inhibition (IP1 accumulation), % at 46.1 µM | 120,000 tested, under 10 active; active = well fitted curve in the direction sought with a large enough effect in the signal ratio, not every such curve was filed as active; inconclusive = small, poorly fitted or top-dose-only effect, or a change in a side signal; inactive = no such curve, though single readings can be large or run the other way; the % refers to the signal ratio;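 also: cells stimulated with carbachol in lithium chloride buffer; higher means more IMPase inhibition seen as more IP1 and lower FRET ratio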
Target sequence (P97697 whole entry, looked up): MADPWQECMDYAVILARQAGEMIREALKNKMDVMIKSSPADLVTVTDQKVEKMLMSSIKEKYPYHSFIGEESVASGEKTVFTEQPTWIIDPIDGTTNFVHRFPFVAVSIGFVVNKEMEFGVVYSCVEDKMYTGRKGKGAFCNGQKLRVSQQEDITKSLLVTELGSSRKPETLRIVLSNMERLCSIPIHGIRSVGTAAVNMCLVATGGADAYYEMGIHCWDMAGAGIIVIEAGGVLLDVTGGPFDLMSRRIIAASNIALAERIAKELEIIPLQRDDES
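Carbachol-driven Gq signalling in CHO-M1 cells (2000/well) generates IP1. Compounds that block IMPase raise IP1 and so reduce the FRET signal from Eu-anti-IP1 and d2-IP1 after a 10 min room-temperature lysis.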
IMPase Li cell: membrane-permeable IMPase blocker, potentiated with lithium; 210,000 compounds, 0.35% hits; Potency, µM (series often up to 59.4 µM), most hits filed as inhibitors; AID 1457; CHO-M1 cells, IP1 TR-FRET (IP-One), carbachol + lithium;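 also: IP1 builds up when IMPase is blocked and the TR-FRET signal falls; nearly all actives have a fitted effect of over 50% in size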
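Lithium-sensitised IP1 accumulation assay; M1-expressing CHO cells treated 30 min at 37C with compound. Competitive antibody detection by time-resolved FRET followed a 10 min room-temperature lysis step.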
A number is an active result; i = inactive; ? = inconclusive; nt = no result shown; [ ] = remark or other dose. Shown are actives, neighbours in structure and some others; about 1.6% of the full set was active somewhere. Unless noted, calls follow the shape of the dose curve; as a rule, active = well fitted curve in the direction sought with a large enough effect; inconclusive = small, poorly fitted or top-dose-only effect, or another doubt; inactive = no such curve, though single readings can be large; an effect the other way counts as inactive or inconclusive.

SMILES	HTT cytoprotect	LMNA splice mod	HttQ103 aggreg	NPSR antag	IMPase cell inh	IMPase Li cell
C[C@@H]1C[C@H](C)CN(S(=O)(=O)c2cc(Cl)c(Oc3ccc([N+](=O)[O-])cc3Cl)c(Cl)c2)C1	i[10 µM]	nt	nt	nt	nt	i
O=C(O)c1cccc(NC(=S)NC(NC(=O)c2cccc([N+](=O)[O-])c2)C(Cl)(Cl)Cl)c1 (stereo not given)	i[10 µM]	nt	i[9.22 µM]	i	nt	nt
CC(=O)N1CCN(c2nc(CC(C)C)c3c(c2C#N)CCC3)CC1	i	?	i	i	i	i
Cn1c(=O)c2cc(S(=O)(=O)N3CCOCC3)ccc2n(C)c1=O	15.8µM	i	i	i	i	i
CCOC(=O)c1sc(NC(=O)Nc2ccc(Cl)cc2)cc1C	i[10 µM]	?	22µM	?	i	i
CCC/C=C(\CCC)C(NS(=O)(=O)CC12CCC(CC1=O)C2(C)C)c1ccc(C(=O)OC)cc1 (stereo not given)	i	nt	nt	nt	nt	i
C[C@]12CCC(=O)C=C1CC[C@@H]1[C@H]2[C@@H](O)C[C@@]2(C)[C@H]1CC[C@]2(O)C(=O)CO	i	i	i	nt	nt	nt
CCOC(=O)C1CCN(C(=O)c2c(C)oc3c2C(=O)c2ccccc2C3=O)CC1	nt	?	i	i	nt	i
CSc1cccc(NC(=S)N(CCCN2CCCC2)Cc2cccs2)c1	i	nt	i	i	nt	i
CC(=O)Nc1ccc2c(c1)/C(=C/c1ccc([N+](C)(C)C)cc1)c1ccccc1-2	i[10 µM]	nt	nt	nt	nt	i
CCn1c(NC(C)=O)nc2ccccc21	i[1.9 µM]	i	i	i	i	i
N#Cc1c(Sc2ncc(C(F)(F)F)cc2Cl)nsc1C/C=N\OCc1ccccc1Br	i[10 µM]	i	i	10µM	i	i
CC1=CC2=NC(=O)/C(=C\c3cccn3CCOc3ccccc3C)C(=N)N2O1	i	nt	?	10µM	nt	i
CC(C)(C)c1nnc2sc(SC/C(O)=C(\C#N)c3nc4ccccc4[nH]3)nn2c1=O	i	i	i	?	i	12.6µM
Cc1cc(C(=O)CSc2nncs2)c(C)n1-c1c(C)n(C)n(-c2ccccc2)c1=O	i[10 µM]	i	?	i	i	i
COc1ccc2c(C)cc(SCC(=O)Nc3ncc(Cl)cc3Cl)nc2c1	i[10 µM]	i	i	?	nt	12.6µM
COc1ccccc1-c1cc(C(F)(F)F)nc(S(=O)(=O)CCCC(=O)Nc2cc(C)on2)n1	i	i	?	?	i	i
COc1ccc(CCNC(=O)CSc2nc(N)c(C#N)c(-c3cccs3)c2C#N)cc1OC	i[0.074 µM]	?	i	i	i	28µM
Cc1ccc2[nH]c3c(=S)nc[nH]c3c2c1	i[10 µM]	i	i	i	?	13µM
COc1ccc(C(=O)OC/C(O)=C(\C#N)c2nc3ccccc3[nH]2)cc1S(=O)(=O)N1CCOCC1	?	i	i	i	nt	i
Cc1cc(N2C(=O)C(O)=C(C(=O)c3cccs3)C2c2ccccc2)no1 (stereo not given)	i	i	i	?	?	14.1µM
O=[N+]([O-])c1ccccc1CN1CCN(Cc2c[nH]c3ccccc23)CC1	i	?	8.9µM	i	nt	i
NC(=NCc1ccc(Cl)cc1Cl)NC(=O)c1nc(Cl)c(N)nc1N	i	nt	nt	nt	nt	i
COC(=O)NC(c1ccccc1)C(C(=O)OC)C(=O)OC (stereo not given)	i[10 µM]	nt	nt	nt	nt	nt
CCS(=O)(=O)N1CCC(c2nc(-c3ccc(C(F)(F)F)cc3)no2)CC1	i	?	11.2µM	i	i	i
SMILES	HTT cytoprotect	LMNA splice mod	HttQ103 aggreg	NPSR antag	IMPase cell inh	IMPase Li cell
O=C(O)c1cc(-c2ccc(-c3ccccc3)cc2)nc2cc3ccccc3cc12	i[10 µM]	nt	nt	nt	nt	i
Cc1cc(/C=N/n2cnnc2)c(C)n1-c1ccc(OCc2ccc(Cl)cc2Cl)cc1	i	?	6.31µM	?	i	i
O=C(Nc1ccc(Cl)cc1)/C(=C/c1cccc(O)c1)c1nc2ccccc2s1	i[0.074 µM]	?	i[0.0738 µM]	10µM	nt	i
Cc1[nH]nc2ncc(C(=O)c3ccccc3O)cc12	20µM	?	6.31µM	i	i	i
CCOc1cc(/C=N/Nc2nc(N3CCCC3)nc(N3CCCC3)n2)ccc1O	i[10 µM]	i	?	12.6µM	i	i
COc1ccccc1C(=O)Nc1nc2ccc(S(C)(=O)=O)cc2s1	i	i	i	?	nt	10µM
Cc1ccc2nc3cc([N+](=O)[O-])cc([N+](=O)[O-])c3cc2c1	nt	nt	?	7.94µM	nt	i
COCCn1c(SCC(=O)Nc2ccc(NC(=O)c3ccco3)c(OC)c2)nc2ccccc2c1=O	i	i	i	i	i	i
O=C(CSc1nc2ccccc2s1)c1sc2sc3ccccc3[n+]2c1O	i[10 µM]	nt	nt	nt	nt	i
CSc1cccc(NC(=S)N(CCCN2CCCC2)Cc2cccn2Cc2ccc(Cl)cc2)c1	i	nt	?	5µM	nt	i
CC(/C=C/c1ccccc1)=N\Nc1nc(C)cc(C)n1	nt	?	i	i	nt	i
CCOC(=O)/C(=N\Nc1ccccc1)P(=O)(c1ccccc1)c1ccccc1	i[10 µM]	nt	i[9.22 µM]	10µM	nt	nt
CC(C)C(=O)NC(c1ccco1)c1ccc2cccnc2c1O (stereo not given)	i	?	4µM	i	i	i
CCOc1c2ccc(C(=O)NCc3cc(C(F)(F)F)cc(C(F)(F)F)c3)cc2nn1CCOC	i	i	i	i	i	i
COc1ncc2ncc(=O)n(Cc3ccc(F)cc3)c2n1	i	nt	nt	nt	nt	i
S=C(NCCc1ccccc1)Nc1cccc2cnccc12	i[10 µM]	?	3.55µM	i	nt	i
COc1ccc(CNC(=O)COC(=O)Cc2ccc(Cl)cc2Cl)cc1	i[1.9 µM]	i	0.56µM	i	i	i
CCC(=O)/C=C1/Sc2ccc(OC)cc2N1CC	i	i	i	i	i	i
NC(=O)CS(=O)(=O)c1nc2ccccc2n1Cc1ccccc1F	25.1µM	?	i	i	i	i
Cc1ccccc1OCC(=O)NC(=S)Nc1ccc2c3c(cccc13)CC2	i	i	i	i	i	i
COc1ccc(OC)c(Nc2cc(-c3ccccc3)nc(N)n2)c1	i[10 µM]	?	1.26µM	?	i	i
O=C(CCC(=O)N1CCN(S(=O)(=O)c2ccc3ccccc3c2)CC1)Nc1cc(Cl)cc(Cl)c1	nt	nt	i	i	nt	i
C[N+](C)(C)CCC(=O)c1cccc2ccccc12	i	?	nt	31.6µM	i	i
Cc1cccc(CNc2ncnc3ccc(-c4ccccc4CN(C)C)cc23)c1	i	i	nt	nt	nt	i
OC[C@@H]1O[C@@H](n2cnc3c(Nc4ccccc4)ncnc32)[C@@H](O)[C@H]1O	i[1.9 µM]	nt	nt	nt	i	nt
Cc1ccc(-c2cc(C(=O)NN3CCOCC3)c3cc(Br)ccc3n2)o1	i[10 µM]	i	i	i	nt	i
CC(C)c1ccc2oc(-c3ccc(NC(=O)c4cccc(Br)c4)cc3)nc2c1	nt	nt	nt	nt	i	nt

Compound activity (PubChem BioAssay)
